Screening data as filed in PubChem.
Pf growth 96h = inhibits malaria parasite growth, 96 h; P. falciparum luciferase reporter growth, 96 h; Potency, µM (series often up to 28.7 µM), for the others: at the top dose activity change, negative = inhibition, actives largely listed as inhibitors; 6.9% of 320,000 active; AID 504834; note: potency is the fitted concentration of half-maximal effect; % is set by controls: 0 for no effect and ±100 for the full control effect
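Two-generation exposure (96 h) targets delayed-death phenotype. Reporter parasites carrying integrated firefly luciferase, in red cells at 2% hematocrit and 0.05% parasitemia final, kept at 37 C, 5% CO2; luminescence loss indicates inhibition.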
Marburg entry inh = Marburg virus entry inhibition; Marburg virus pseudotyped entry inhibition, cell reporter; Potency, µM (top dose mostly 37.8 µM), for the others: at the top dose activity change, negative = inhibition, most hits filed as inhibitors; 1.8% of 300,000 active; calls by dose curve; tested in HEK293 cells; note: potency is the fitted concentration of half-maximal effect; % is set by controls: 0 for no effect and ±100 for the full control effect
LASV entry inh = blocks Lassa virus binding to or entry into cells; Lassa virus pseudotype entry inhibition, cell reporter; Potency, µM (highest dose often 37.9 µM), inactives show at the top dose activity change, negative = inhibition, most hits filed as inhibitors; 1.2% of 300,000 active; AID 540256; calls by dose curve; tested in HEK293 cells; note: potency is the fitted concentration of half-maximal effect; % is set by controls: 0 for no effect and ±100 for the full control effect; nearly all actives have a fitted effect of over 50% in size
Pf growth 48h = P. falciparum growth inhibition at 48 hours (one generation). P. falciparum luciferase growth in erythrocytes, 48 h. Potency, µM (doses to about 28.7 µM), for inactives: top-dose activity change, negative = inhibition, hits mostly inhibitors. 5.9% of 310,000 active; note: potency is the fitted concentration of half-maximal effect; % is set by controls: 0 for no effect and ±100 for the full control effect
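Luciferase-expressing P. falciparum in infected erythrocytes (2% hematocrit, 0.1% parasitemia final) in RPMI 1640/0.5% Albumax were exposed to compound for 48 hours at 37 C, 5% CO2; growth read as luminescence.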
Cycloheximide cs = affects cycloheximide protein synthesis inhibition readout, counter-screen; cell reporter, cycloheximide protein synthesis inhibition counterscreen; max response, %; 12% of 300,000 active; AID 2314; in the data active = max response mostly above about 13%, no sharp cut-off; inactive = mostly below about 14%; note: read at 38.3 µM for the half of the compounds with a filed dose; 0% is about no effect
Shiga inhibitor = inhibitors of Shiga toxin in Vero cells; Vero cells, Shiga toxin protein synthesis inhibition reporter; inhibition, % at 38.7 µM; 9.2% of 290,000 active; in the data active = inhibition mostly above about 28%, no sharp cut-off; inactive = mostly below about 43%; note: 0% is about no effect
The depositor's hits bear a star; i = inactive; ? = inconclusive; nt = no result shown; ! = not active in a repeat; [ ] = remark or other dose. A selection: hits, their analogues and other compounds. The true share with any hit is near 19%. Unless noted, calls come from the whole dose curve; as a rule, active = well fitted inhibition curve with a large enough effect; inconclusive = small, poorly fitted or top-dose-only effect, or another doubt; inactive = no such curve, though single readings can be large or run the other way.

SMILES | Pf growth 96h | Marburg entry inh | LASV entry inh | Pf growth 48h | Cycloheximide cs | Shiga inhibitor
Cc1cc(Cl)ccc1NC(=S)NCCc1ccc(Cl)cc1 | ? | ? | 27%[46.1 µM] | ? | 9.5* | 52
COc1ccc(NC(=O)CN(C)C(=O)c2ccc(N3CCCCC3)c([N+](=O)[O-])c2)cc1 | -24% | -30% | -12% | -12% | nt | nt
CC(=O)c1ccc(NC(=O)c2noc3c2CSc2ccccc2-3)cc1 | nt | 16%[46.1 µM] | -2%[46.1 µM] | nt | nt | nt
C[C@]1(c2cnc(Nc3ccccc3)s2)CCC(=O)O1 | nt | -10%[46.1 µM] | nt | nt | nt | nt
CCn1c(=O)c(=O)[nH]c2cc(C(=O)NC3CCCc4ccccc43)ccc21 (stereo not given) | nt | 21µM* | ? | ? | -7 | -4
COc1cc(CO)ccc1OCC(=O)Nc1ccc(Br)cc1 | ? | -3% | 15% | 22% | 21* | 96*
COc1ccc(CCC(=O)NCc2cnn(C)c2)cc1 | 36% | 3% | -3% | 10% | -4 | -6
S=C(NCc1ccccn1)Nc1ccc(Cl)cc1 | ? | 20% | 7% | ? | 13 | 19
COc1cc(NC(=O)COc2ccccc2[N+](=O)[O-])ccc1NC(=O)c1cccs1 | 12µM* | ? | ? | 52% | -1 | -5
CCOCCCN(C(=O)CNC(=O)c1ccco1)C(C(=O)NC1CCCC1)c1ccccc1C (stereo not given) | ? | -2% | 20% | -1% | 0 | -7
O=C(COC(=O)c1cc(Br)c(Br)s1)NCCC1=CCCCC1 | 41% | ? | 2% | 10% | -1 | 12
NS(=O)(=O)c1ccc(NC(=O)CN2CCN(S(=O)(=O)c3ccc(F)cc3)CC2)cc1 | -24% | nt | nt | -11% | -11 | -8
O=C(/C=C/c1ccccc1Cl)Nc1cccnc1 | 161% | nt | nt | 115% | 60* | 80*
CN(C)c1nc(SCc2ccc(Cl)cc2)nc2c1CCCC2 | ? | -25% | -12% | ? | 10 | 3
CSc1cccc(NC(=O)c2ccc(CN3CCc4ccccc4C3)cc2)c1 | 3% | ? | ? | 4.1µM* | 13 | 22
COc1ccccc1N1N=C(C(=O)c2ccccc2)C2C(=O)N(c3ccc(Br)cc3)C(=O)C21 (stereo not given) | -26% | 7%[46.1 µM] | 19% | ? | 0 | -3
COc1ccc(CNc2nc3nc(C)c(Cl)c(C)n3n2)cc1 | 39% | ? | 4%[46.1 µM] | 38% | 35* | 56*
c1csc(CN2CCNCC2)c1 | 10µM* | -1% | ? | 16% | 2 | -16
O=C(O)CSc1ncccc1C(=O)O | 1% | 23% | 1% | 43% | 3 | -5
Cc1ccc(/C=N/n2c(C)nc3ccccc3c2=O)s1 | 210% | nt | nt | i | 40* | 92*
COc1ccc(CNc2nc(-c3ccccc3)nc3ccccc23)cc1OC | ? | ? | 0%[46.1 µM] | ? | 4 | -11
Cc1nn(-c2ccccc2)c(C)c1NC(=O)COC(=O)c1cccc(OC(F)F)c1 | 84% | ? | 7% | 4% | nt | nt
COc1ccc(C(=O)N/N=C(/C)c2cccc(NC(=O)c3ccccc3F)c2)cc1 | ? | 18% | -3% | 29% | 20 | 25
CCCn1c(-c2ccc(C(=O)OC)cc2)nc2c1c(=O)[nH]c(=O)n2Cc1ccccc1 | 5% | 12%[46.1 µM] | ? | 9% | 1 | 25
CC(Oc1cccc(Cl)c1)C(=O)Nc1ccccc1C(=O)N1CCCCC1 (stereo not given) | -23% | -23% | ? | 1% | nt | nt
SMILES | Pf growth 96h | Marburg entry inh | LASV entry inh | Pf growth 48h | Cycloheximide cs | Shiga inhibitor
Cc1cc2cc(CN(Cc3nnnn3C3CCCCC3)CC3CCCO3)c(=O)[nH]c2cc1C (stereo not given) | -11% | ? | ? | 8.3µM* | -3 | -10
Cc1ccc(C)c(N2CCN(S(=O)(=O)CC34CCC(CC3=O)C4(C)C)CC2)c1 (stereo not given) | 32% | nt | nt | ? | 7 | -5
CCCN(C(=O)COC(=O)CC1CCCCC1)c1c(N)n(Cc2ccccc2)c(=O)[nH]c1=O | ? | -8% | ? | 8.3µM* | nt | nt
CC(=O)c1ccc(OC(=O)Oc2ccc(C(C)=O)cc2)cc1 | nt | 9% | 3% | nt | nt | nt
N#Cc1ccc(Sc2ccccn2)c([N+](=O)[O-])c1 | 20% | -13% | 5% | -8% | 0 | 2
Cc1cc(N2CCCC2)nc2ccccc12 | 0% | -17% | -19% | -10% | 1 | -3
COc1ccc(NS(=O)(=O)c2cc(NC(=O)Cc3c(F)cccc3Cl)ccc2OC)cc1 | ? | -30% | ? | 5.9µM* | nt | nt
Cc1ccnc(NC(=O)c2cccc(S(=O)(=O)N3CCN(c4ccccc4)CC3)c2)c1 | -70% | ? | 5µM* | 17% | nt | nt
COc1cc(C(=O)N2CCCCCCC2)ccc1OC1CCN(C(C)=O)CC1 | ? | ? | 8% | ? | 30* | 43*
C/C(=N/NC(=O)c1cnccn1)c1ccncc1 | -2% | 17%[46.1 µM] | 26% | 33% | 17 | 31
CCOc1ccc(NC(=O)Nc2ccccc2SC)cc1 | i | ? | ? | 83% | 33* | 66*
CC(C(=O)c1c[nH]c2ccccc12)N1CCN(C(=O)c2ccco2)CC1 (stereo not given) | 2.1µM* | 1% | -5% | 1.9µM* | -2 | -3
CCC(=O)Nc1cc(-c2nn(C)c(=O)c3ccccc23)ccc1OC | ? | ? | 18% | 0% | -1 | 22
Cc1cccc(-n2c(C)nc3cc(C(=O)N4CCOCC4)ccc32)c1 | 4% | nt | nt | 11% | 13* | 17
Cc1ccc(OCc2nc(-c3ccccn3)n[nH]2)cc1 | nt | 8%[46.1 µM] | -26% | 43% | 32* | 52
CCc1cc2c(=O)n3c(nc2s1)-c1[nH]c2ccc(OC)cc2c1CC3 | 2.9µM* | ? | ? | 62% | 15* | 21
CCOc1ccc(Nc2nc3cc(Cl)c(Cl)cc3nc2-n2nc(C)cc2C)cc1 | nt | -3%[46.1 µM] | 5%[46.1 µM] | nt | nt | nt
O=C(NC(=S)Nc1nc2ccc(F)cc2s1)c1ccco1 | ? | ? | -1%[46.1 µM] | 118% | 32* | 90*
CCCNCc1cc(Br)ccc1OCC(=O)NCCc1ccccc1 | 12µM* | ? | ? | 13µM* | -6 | -8
CCOc1ccc(NC(=S)NC(=O)/C=C/c2ccc(OC)c(OC)c2)c([N+](=O)[O-])c1 | 59% | 15µM* | ? | ? | -2 | -4
Cc1ccc(NC(=O)COc2ccc(C3SCCS3)cc2)cc1 | 22% | ? | 11% | 8% | 17 | 16
CC1CCN(CC(=O)Nc2cccc(C(=O)Nc3cccc(C(F)(F)F)c3)c2)CC1 | 0.93µM* | 8.9µM* | ? | 1.3µM* | -3 | -4
Cc1cc(NC(=O)CS(=O)(=O)c2cn(Cc3ccccc3Cl)c3ccccc23)no1 | 0.59µM* | ? | ? | 0% | -2 | -11
